Data from PubChem BioAssay (NCI).
“And” between values parts separate entries of the source, which are not always exact repeats. Identical values can stand only once. This is part of a sample that, as a whole, favours compounds with a hit. Of some 83,000 tested, about 20% had one in any assay.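 Treatment: one concentration, 48 hours, 96-well format. Scoring: percent growth, with anything below 10 considered active.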 Values without a mark were called inactive. The source made the active and inactive calls.

system: MDA-MB-468 breast; assay: NCI-60 one-dose screen, 48 h (100 = growth as untreated, 0 = no growth, -100 = all killed); conditions: 10 µM unless noted

SMILES | growth
Cc1cc(NS(=O)(=O)c2ccc(NC(=O)CSc3nc4ccccc4c(=O)n3-c3ccccc3)cc2)no1 | 91%
Cc1ccc(NC(=O)c2sc3nc4c(cc3c2N)C(=O)CCC4)cc1Cl | 105%
O=Cc1c[nH]c2ccc(NC(=O)OCc3ccccc3)cc12 | 109%
O=C1Nc2ccccc2C12Nc1cc(Cl)ccc1S2 (stereo unspecified) | 105%
COc1ccc2c(c1)sc1nc(-c3ccccc3)c(-c3ccsc3)n12 | 32.5%
Cc1ccc2cccc([N+](=O)[O-])c2n1 | 107% and 100%
Cc1ccc(/C=C/CC(=O)Nc2ccc(C(=O)Nc3ccc(F)cc3N)nc2)cn1 | 4.55% (active)
C=C(C)[C@@H]1CC[C@]2(C(=O)O)CC[C@]3(C)[C@H](CC[C@@H]4[C@@]5(C)C[C@@H](CC#Cc6ccc(Br)cc6)C(=O)C(C)(C)[C@@H]5CC[C@]43C)[C@@H]12 | 6.26% (active)
O=c1[nH]nnc2cc(Cl)ccc12 | 104%
Cc1ccc(C2CC(c3cccs3)=NN2c2ccc(S(N)(=O)=O)cc2)s1 (stereo unspecified) | 16.3%
O=C(CCCN1C(=O)/C(=C/c2ccccc2F)SC1=S)N1CCOCC1 | 55.7%
FC(F)(F)Oc1ccc2c(c1)C[C@H]1C[C@@H](c3ccoc3)N2O1 | 118%
c1ccc(Nc2ncc3c(n2)-c2cccn2CC3)cc1 | 4.29% (active)
CCOC(=O)c1c(C)oc2ncnc(N3CCN(C(=O)COc4ccc(SC)cc4)CC3)c12 | 81.9%
OCCN(CCO)c1ccc2ccccc2c1 | 107%
COc1c(N)c2c(c([N+](=O)[O-])c1OC)C(=O)OC2 | 107%
COc1ccc(Cn2c(Br)c3c(c2-c2cc(OC)c(OC)c(OC)c2)CCc2sc(NC(C)=O)nc2-3)cc1 | 22.8%
CCS(=O)(=O)c1ncnc2nc[nH]c12 | 105%
Cc1ccc(-c2csc(N/N=C/c3nc4ccccc4n3C3CC3)n2)cc1 | 98.5%
COc1ccc(/C=C/c2c(C(C)=O)c(C)nc3ccccc23)cc1 | 39.6%
CN(C)c1ccc(/C=C/c2sc3ccc4ccccc4c3[n+]2C)cc1 | -86.4% (active)
C=C(CN=[N+]=[N-])[C@@H]1CC[C@]2(C)[C@H](CC[C@@H]3[C@H]4[C@H]5OC(=O)[C@@]4(CCC5(C)C)CC[C@]32C)[C@@]1(C)CCC#N | 72.3% [100 µM]
Nc1ncnc2c1c(-c1ccc(Oc3ccccc3)cc1)nn2C[C@@H]1SSC[C@@H]1O | -27.7% (active)
N#Cc1c(-c2ccc(Cl)cc2)nc(N=Nc2c(O)[nH]c3ccc(Cl)cc23)nc1N1CCOCC1 | 90.8%
O=C(Nc1ccc2c(c1)-c1ccccc1C2)C1CC(=O)N(c2ccc3c(c2)OCO3)C1 (stereo unspecified) | 52.7% [50 µM]
CCOC(=O)C(CCN(C)C)c1ccccc1 (stereo unspecified) | 101%
